The list is not random: actives were taken first. Their share in the collection is about 9.3%.
Rab9 prom act = qHTS Assay for Rab9 Promoter Activators | Huh7 Rab9 promoter-luciferase reporter, luminescence, 24 h | Potency, µM (doses to about 9.22 µM), without a hit: at the highest dose activation, negative = inhibition, hits mostly activators | 320,000 tested, 2.8% active; note: % of control where 0% means no effect; nearly all actives have a fitted effect of over 60% in size
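Huh7 reporter line, Rab9 promoter upstream of luciferase. Compound exposure 24 h at 37 °C in reduced-serum medium with 10% FBS. Read-out: luminescence.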
FLuc counter = qHTS profiling assay for firefly luciferase inhibitor/activator using purifed enzyme and Km concentrations of substrates (counterscreen for miR-21 project). AID 588342, 2011. 360,000 tested, 6.9% active. Luciferin 4-monooxygenase (Photinus pyralis), P08659. purified FLuc, Km substrates, luminescence inhibition. Potency, µM (series often up to 57.5 µM), without a hit: at the highest dose activity change, negative = inhibition, usual class: inhibitors;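 note: plate controls were vehicle for no effect and reference inhibitor for full effect; nearly all actives have a fitted effect of over 55% in size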
Target sequence (P08659 whole entry, looked up): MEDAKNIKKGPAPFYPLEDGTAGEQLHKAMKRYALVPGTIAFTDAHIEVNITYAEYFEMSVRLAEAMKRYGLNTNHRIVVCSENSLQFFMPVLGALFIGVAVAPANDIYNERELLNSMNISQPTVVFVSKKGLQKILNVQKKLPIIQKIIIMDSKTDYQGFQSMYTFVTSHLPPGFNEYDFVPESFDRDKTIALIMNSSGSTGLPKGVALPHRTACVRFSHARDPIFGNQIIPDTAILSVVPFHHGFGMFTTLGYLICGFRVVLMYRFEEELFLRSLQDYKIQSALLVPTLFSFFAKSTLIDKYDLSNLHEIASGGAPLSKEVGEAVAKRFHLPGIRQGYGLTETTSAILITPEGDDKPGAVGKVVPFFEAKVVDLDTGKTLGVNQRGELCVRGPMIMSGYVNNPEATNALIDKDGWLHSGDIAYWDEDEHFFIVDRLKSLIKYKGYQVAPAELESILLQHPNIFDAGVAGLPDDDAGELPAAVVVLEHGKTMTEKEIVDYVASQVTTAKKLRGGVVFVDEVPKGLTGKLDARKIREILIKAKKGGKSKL
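Purified P. pyralis luciferase, 10 nM final, with Km-level 10 uM D-luciferin and 10 uM ATP in 50 mM Tris acetate pH 7.5, 10 mM Mg acetate, 0.01% Tween-20, 0.05% BSA; 6-point qHTS titration about 60 µM downward; luminescence read.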
ELG1 genotox = qHTS screen for small molecules that induce genotoxicity in human embryonic kidney (HEK293T) cells expressing luciferase-tagged ELG1 | Potency, µM (top dose mostly 46 µM), inactives show at the highest dose activity change, positive = activation, most hits filed as activators | 330,000 tested, 1.3% active | HEK293T ELG1-luciferase reporter, luminescence, 16 h | AID 504466, 2011; note: % of control where 0% means no effect; nearly all actives have a fitted effect of over 60% in size
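After overnight (16 hr) compound treatment at 37 °C, ELG1-luciferase HEK293T cells were lysed with ONE-Glo; luminescence quantified 30 min later at room temperature.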
ELG1 DNA repair = qHTS screen for small molecules that inhibit ELG1-dependent DNA repair in human embryonic kidney (HEK293T) cells expressing luciferase-tagged ELG1 | HEK293T ELG1-luciferase reporter, luminescence, 16 h; DNA damage induced by 5-fluorouridine | Potency, µM (highest dose often 46.1 µM), for inactives: top-dose activity change, negative = inhibition, actives largely listed as inhibitors | 330,000 tested, 2.3% active; note: % is set by controls: 0 for no effect and ±100 for the full control effect; nearly all actives have a fitted effect of over 55% in size
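HEK293T cells expressing luciferase-tagged ELG1 (2,000/well) received 5-Fluorouridine plus compound or DMSO for 16 hr at 37 °C. Luciferase was read by ONE-Glo luminescence after 30 min at room temperature.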
NPC1 promoter act = qHTS Assay for NPC1 Promoter Activators; Huh7 NPC1 promoter luciferase reporter, 24 h; Potency, µM (doses to about 9.22 µM), inactives show top-dose activation, actives largely listed as activators; 320,000 tested, 2.4% active; note: % of control where 0% means no effect; nearly all actives have a fitted effect of over 60% in size
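Cells: Huh7 expressing luciferase under the NPC1 promoter, 1500/well. Seeded 2 h, compound added, incubated 24 h at 37 °C. Luciferase reagent, 10 min ambient, then luminescence.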
SMN2 splice enh = qHTS Assay for Enhancers of SMN2 Splice Variant Expression | HEK293 SMN2-luciferase splicing reporter, luminescence, 30-36 h | Potency, µM (titrated, usually from 46.1 µM), inactives show at the top dose activity change, positive = activation, hits mostly activators | 210,000 tested, 2.8% active | AID 1458, 2008; note: % of control where 0% means no effect; nearly all actives have a fitted effect of over 55% in size
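qHTS luciferase splicing reporter: luminescence rises when SMN2 exon 7 is included in transfected HEK293 cells. Compound exposure lasted 30-36 h at 37C, with 4.5 mM final sodium butyrate as control, followed by a ONE-Glo read.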
Active calls of the source: *; ? = inconclusive; . = no result shown. Calls come from the whole dose curve; as a rule, active = well fitted curve in the direction sought with a large enough effect; inconclusive = small, poorly fitted or top-dose-only effect, or another doubt; inactive = no such curve, though single readings can be large; an effect the other way counts as inactive or inconclusive. Potency is the fitted concentration of half-maximal effect.

SMILES	Rab9 prom act	FLuc counter	ELG1 genotox	ELG1 DNA repair	NPC1 promoter act	SMN2 splice enh
Cc1ccc(NC(=O)c2ccc3c(c2)NC(=O)c2ccccc2S3)cc1	.	2%	.	.	.	-58%
COc1cccc(NC(=O)c2cc3cccc(OC)c3o/c2=N\O)c1	0.71µM*	0.54µM*	?	?	2.8µM*	.
COc1cccc(CN(C)C(=O)C2CCN(S(=O)(=O)c3cccs3)CC2)c1OC	-4%	.	2%	?	1%	.
CCOc1ccc2nc(N3CCC(C(=O)Nc4nnc(CC)s4)CC3)sc2c1	4µM*	?	12µM*	?	1.1µM*	2.2µM*
COc1ccc(CN(C)C(=O)C23CC4CC(CC(Cl)(C4)C2)C3)c(OC)c1OC	-8%	-1%	-11%	26µM*	-1%	.
CCC(C)(C)n1nnnc1C(c1ccccc1)N1CCN(Cc2ccccc2)CC1 (stereo unspecified)	-5%	1%	-3%	8%	-8%	.
Cc1cc(C(=O)O)ccc1-n1c(C)cc(/C=C(/C#N)C(=O)Nc2ccccc2)c1C	1%	?	-3%	1%	-2%	.
COC(=O)c1cc(NC(=O)CSc2ncn[nH]2)ccc1Cl	6%	0%	-2%	-1%	-2%	.
O=C(Nc1ccccc1C(=O)N1CCCCCC1)c1cccc([N+](=O)[O-])c1	4%	-5%	-3%	0%	-1%	.
CC1=NN(C(N)=S)C(=O)C1N=Nc1ccccc1C(=O)O (stereo unspecified)	7%	5%	-4%	-4%	-2%	.
Cc1cccc(-n2ncc3c(N4CCC(C)CC4)ncnc32)c1	0.89µM*	1.9µM*	?	?	1.1µM*	2.5µM*
O=C(NC1=NCCS1)c1cc2ccccc2o1	0.35µM*	1.2µM*	2.3µM*	?	0.32µM*	4µM*
Cc1ccc(C(=O)Nc2ccc(Oc3ccc(C(=O)O)c(C(=O)O)c3)cc2)cc1C	-9%	6µM*	1%	5%	-1%	0%
N=c1oc2cc(O)ccc2cc1C(=O)Nc1ccc(F)cc1	3.5µM*	2.7µM*	?	?	?	.
CCOC(=O)Nc1ccc2c(c1)OCO2	?	?	?	?	?	10%
O=C(CSc1nc(C(F)(F)F)cc(=O)[nH]1)NCc1ccc2c(c1)OCO2	-6%	3%	-1%	2%	-2%	.
Cc1ccc2[nH]c(=O)c(CN(C(=O)c3cccc(Cl)c3)C(C)(C)C)cc2c1	.	-2%	.	.	.	3%
N#C/C(=C\c1ccccc1)C(=O)Nc1nncs1	9%	19µM*	0%	14%	-2%	.
O=C(Nc1cccc(Cl)c1)C1=Cc2cc(Cl)ccc2OC1	-9%	-20%	-6%	-14%	-5%	-4%
Cc1cc(/C=C2\SC(=O)N(C)C2=O)c(C)n1-c1ccc(O)cc1	0.2µM*	0.48µM*	0.65µM*	?	0.45µM*	.
Cc1c(C(=O)N2CCC(n3nccc3NC(=O)C3CC3)CC2)[nH]c2ccc(Cl)cc12	-1%	-2%	-9%	-4%	-1%	.
Cc1ccc(NC(=O)CSc2nncc3ccccc23)cc1	3%	-25%	0%	0%	-6%	.
CC(C)(C)C1=CC(=O)C(=O)C(C(C)(C)C)=C1	-17%	7.6µM*	-5%	?	-16%	-110%
Cc1cccc(C)c1NC(=O)CCCn1c(=O)c2cccn2c2ccccc21	.	5.4µM*	.	.	.	.
Cc1ccc2oc(-c3ccc(C)c(NC(=O)Cc4cccs4)c3)nc2c1	2%	?	1%	-6%	27%	1%
SMILES	Rab9 prom act	FLuc counter	ELG1 genotox	ELG1 DNA repair	NPC1 promoter act	SMN2 splice enh
COc1ccc(C(=O)N2CCC(C(=O)O)CC2)c2ccccc12	14%	1%	-1%	13%	-6%	.
CCCCC1CCC(CCCC(C)CCC(=O)O)CC1 (stereo unspecified)	.	27µM*	.	.	.	-8%
CCCCCCc1c(C)c2ccc(OCC(=O)N3CCC[C@H]3C(=O)O)c(C)c2oc1=O	-10%	17µM*	1%	-27%	0%	.
Fc1ccc(-c2cn(-c3ccccc3)c3[n+]2CCS3)cc1	-14%	-2%	-13%	21µM*	1%	.
Cc1cc(C)cc(OCC(=O)Nc2ccc(-c3nc4ncccc4o3)cc2C)c1	.	1%	.	.	.	.
C#CCOc1ccc2c3c(c(=O)oc2c1)CCCC3	12%	?	?	28%	1%	.
CCCn1nnc(NC(=O)c2ccc(OC)cc2)n1	?	21µM*	18µM*	?	4µM*	?
CCOc1ccc(NS(=O)(=O)c2ccc3c(c2)CCCN3C(=O)C2CCC2)cc1	.	-11%	.	.	.	.
O=C(NC1CCCC1)c1ccccc1-c1nc2ccccc2[nH]1	1%	0%	-1%	-7%	-1%	11µM*
CCN(CC)C(=O)c1sc(NC(=O)c2c(OC)cccc2OC)c(C#N)c1C	-1%	-16%	0%	1%	0%	15%
COc1ccc(CNC(=O)CCCn2c(SCC#N)nc3cc4c(cc3c2=O)OCO4)cc1	-1%	0%	5%	23µM*	0%	-22%
CCn1c(/C=C/c2ccccc2[N+](=O)[O-])nc2ccccc2c1=O	2%	?	3%	?	-3%	-20%
NCCNC(=O)c1c(NC(=O)c2ccccc2)sc2c1CCCC2	-3%	?	11%	11%	-2%	.
COc1ccc(-n2nc(C(=O)NCC(=O)N3CC(C)CC(C)C3)c3ccccc3c2=O)cc1OC (stereo unspecified)	0%	?	-15%	?	0%	.
COc1ccc(OC)c(NC(=O)COC(=O)CCS(=O)(=O)c2ccc(Cl)cc2)c1	.	.	0%	4%	.	.
CCn1c(SCC(=O)N2CCN(c3ccccc3)CC2)nnc1-c1c[nH]c2ccccc12	-7%	0%	-10%	13µM*	-4%	-75%
O=C(CSc1nnnn1-c1ccccc1)c1ccco1	?	17µM*	?	?	?	10%
O=C(c1cc(COc2ccc(F)cc2F)on1)N1CCN(C2CCCC2)C(=O)C1	9%	3%	4%	-2%	5%	.
COc1ccc(-c2cc(C(=O)Nc3nc4ccccc4s3)c3ccccc3n2)cc1OC	0%	17µM*	-4%	15µM*	-2%	-35%
Cn1c(SCC(=O)Nc2ccc3c(c2)OCCO3)nnc1C1CC1	1%	?	0%	14%	10%	.
